# Experimental data reported in PubChem BioAssay AID2216 (Broad Institute, 2009).
# “And” between values parts separate entries of the source, which are not always exact repeats. Equal entries are not always repeated. In all, about 300,000 compounds went through this assay and about 3,300 (1.1%) were called active. Inconclusive results (about 6%) are left out. This is one part of a sample in which actives are shown more often than they occur.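 Rule for the calls: active = more than half of the replicate wells show a fall in the fluorescence ratio signal beyond about 16% (limit read from the data, passing the limit was not always enough); inconclusive = exactly half of the replicate wells pass the set limit; inactive = fewer than half of replicates pass the limit.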
# System: Ran GTPase (GTP-bound) - importin-beta complex
# Assay: inhibitors of RanGTP-importin-beta interaction, primary screen, biochemical, FRET, CFP-Ran, YFP-importin-beta, homogeneous (AID 2216);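 note: 0% = DMSO wells and 100% = Ran loaded with GDP instead of GTP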
# Conditions: cell-free CFP-Ran/YFP-importin-beta FRET ratio; active compounds read high; concentration not given here
row,Structure (SMILES),inhibition
1,NC(=O)c1c(Nc2nc3c(F)cccc3s2)sc2c1CCCC2,154% (active)
2,CCOC(=O)N1CCN(C(=O)c2ccc(S(=O)(=O)Nc3cccc(C(F)(F)F)c3)cc2)CC1,-0.937% (inactive)
3,CCCc1nnc(NC(=O)c2cccs2)s1,-123% (inactive)
4,COc1ccccc1C(=O)NC(CCSC)C(=O)N1CCN(C/C=C/c2ccccc2)CC1 (centres undefined),0.266% (inactive)
5,CCOc1ccc(NC(=O)COc2ccc(C(=O)N3CCC(C(N)=O)CC3)cc2OC)cc1,1.65% (inactive)
6,CCCNC(=O)CCn1cc(-c2ccc(OC)cc2)nc1CCN,-0.23% (inactive)
7,COc1ccc(C(=O)CC(=O)c2ccc(C)cc2)c(O)c1,2.86% (inactive)
8,CC(Sc1nc(-c2ccccc2)cc(C(F)(F)F)n1)C(=O)Nc1ccc2c(c1)OCO2 (centres undefined),-1.24% (inactive)
9,COc1ccc(C2CC(c3cccs3)=NN2c2ccccc2)cc1 (centres undefined),2.04% (inactive)
10,Cc1cccn2c(=O)c3cc(C(=O)NC4CCCCC4)sc3nc12,2% (inactive)
11,COc1ccccc1/C=C/C(=O)NC(=S)N1CCOCC1,-1.73% (inactive)
12,COc1ccccc1/C=C/C1=NC(=C\N(C)C)/C(=O)O1,37% (active)
13,CN(CC(=O)NCc1cccnc1)S(=O)(=O)c1cc(Cl)ccc1Cl,4.66% (inactive)
14,Cc1ccc(NC(=O)CSCC(=O)Nc2sccc2C#N)cc1,-2.13% (inactive)
15,COC(=O)Cc1ccc(Oc2ncc(C(F)(F)F)cc2Cl)cc1,106% (active)
16,CCCCCCc1ccc(O)cc1O,-0.89% (inactive)
17,CN1CCN(c2cc(=O)n(-c3ccc(Cl)cc3)c(=O)[nH]2)CC1,31.4% (active)
18,O=S(=O)(NC1CCCCC1N1CCCCC1)c1ccc(Cl)cc1 (centres undefined),2.32% (inactive)
19,Cc1nc2ccccc2c(=O)n1-c1ccc(NS(=O)(=O)c2ccc(F)cc2F)cc1,0.359% (inactive)
20,CN(C)/C=C1\C=C(c2ccccc2)OC1=O,-3.27% (inactive)
21,O=C(COc1ccccc1)Nc1cc2c3c(c1)CC(=O)N3CCC2,0.812% (inactive)
22,COC(=O)Cc1ccc(OCC(=O)Nc2ccc(OC(F)(F)F)cc2)cc1,-0.217% (inactive)
23,COc1ccc(C2C(C#N)=C(N)N(c3ncn[nH]3)C3=C2C(=O)CCC3)cc1 (centres undefined),2.61% (inactive)
24,COc1cccc(OC)c1C(=O)Nc1sc2c(c1C(N)=O)CCCC2,3.19% (inactive)

row,Structure (SMILES),inhibition
1,CCn1c(=N)c(S(=O)(=O)c2ccc(F)cc2)cc2c(=O)n3ccccc3nc21,152% (active)
2,COc1ccc(CCNC(=O)C(=O)NCC2CCCN2S(=O)(=O)c2cccs2)cc1OC (centres undefined),-2.95% (inactive)
3,CCOCCCNc1c(CC)c(C)c(C#N)c2nc3ccccc3n12,10.7% (inactive)
4,N#Cc1c(N)n(CCOC(=O)c2ccc(Cl)cc2)c2nc3ccccc3nc12,39.9% (active)
5,COC(=O)C1=CN(Cc2ccc(OC)cc2)C=C(C(=O)OC)C1c1ccc(O)c(OC)c1,18.3% (active)
6,O=C(NC1CC1)C1=C[C@H](c2coc3ccccc3c2=O)C[C@H](OCCCCO)O1,8.31% (inactive)
7,CC(=O)N1CCc2c(sc(NC(=O)CCS(=O)(=O)c3ccccc3)c2C#N)C1,2.62% (inactive)
8,Cc1cccn2c(=O)c(/C=C(\C#N)S(=O)(=O)c3ccc(Cl)cc3)c(N3CCC(C(N)=O)CC3)nc12,16.6% (active)
9,Cc1noc(C)c1CSCC(=O)N(CCC(C)C)c1c(N)n(Cc2ccccc2)c(=O)[nH]c1=O,-1.15% (inactive)
10,COc1ccccc1NC(=O)Nc1nc(CC(=O)Nc2ccccc2F)cs1,1.51% (inactive)
11,Cc1sc2nc(CSCC(=O)NC3CCCCC3)[nH]c(=O)c2c1C,1.87% (inactive)
12,CCCC(=O)N1CCc2[nH]c3ccccc3c2C1,29% (active)
13,COc1ccc(CN2[C@@H](CC(=O)O)c3cc(F)ccc3S2(=O)=O)cc1,3.99% (inactive)
14,CCOCCCNC(=O)c1cc2c(=O)n3ccccc3nc2s1,-3.33% (inactive)
15,CCOc1ccc(NS(=O)(=O)c2ccc(C(=O)NCC(c3ccccc3OC)N3CCCC3)cc2)cc1 (centres undefined),-3.36% (inactive)
16,CCCCN(C(=O)c1ccc(S(=O)(=O)N2CCOCC2)cc1)C1CCS(=O)(=O)C1 (centres undefined),-4.84% (inactive)
17,CCCCCCCNC(=O)C1(CC2CC(c3cccc(Br)c3)=NO2)CCN(C(=O)c2cc(OCC)c(OCC)c(OCC)c2)CC1 (centres undefined),-1.08% (inactive)
18,COc1ccccc1N1N=C(c2cccs2)CC1c1ccccc1 (centres undefined),-0.43% (inactive)
19,COc1ccc(Cc2nnc(NC(=O)c3cc(OC)c(OC)c(OC)c3)s2)cc1OC,3.23% (inactive)
20,CC(=O)c1cc(C#N)c(N2CCCCC2)nc1C,2.36% (inactive)
21,CCN1CCN(c2ccc(S(=O)(=O)N3CCCCC3)cc2NC(=O)Cc2c(Cl)cccc2Cl)CC1,1.25% (inactive)
22,COC(=O)COc1ccc2c(c1C)O/C(=C\c1ccco1)C2=O,47.4% (active)
23,Cc1cc(C)c(C#N)c(N2CCC(C(N)=O)CC2)n1,-1.05% (inactive)
24,CCc1ccc(NC(=O)N2CCc3ccccc3C2)cc1,-4.66% (inactive)

row,Structure (SMILES),inhibition
1,CC(C)(C)OC(=O)c1c(N)n(CCCN2CCCC2=O)c2nc3ccccc3nc12,41.8% (active)
2,COCCNc1nc2nonc2nc1N(C)Cc1ccc(C)cc1,-1.03% (inactive)
3,Cc1ccc(Cn2c(=N)c(S(=O)(=O)c3ccc(C)cc3)cc3c(=O)n4ccccc4nc32)cc1,1.91% (inactive)
4,CC(OC(=O)CNC(=O)c1cccc(F)c1)C(=O)NC1CCCCC1C (centres undefined),18.8% (active)
5,CC(=O)c1cc(C#N)c(SCC(=O)C(C)(C)C)nc1C,-3.56% (inactive)
6,O=C(Nc1nc2c(F)cc(F)cc2s1)C1COc2ccccc2O1 (centres undefined),-1.75% (inactive)
7,CN1OC(COC(=O)c2ccc(Cl)cc2)CC1c1ccccc1 (centres undefined),2.75% (inactive)
8,CC(=O)Nc1ccc(Nc2c3ccccc3nc3ccccc23)cc1,52.8% (active)
9,COc1ccc2c(c1)C(=O)Nc1cc(Cl)ccc1N2,1.28% (inactive)
10,Cc1cc(Cl)c2oc(C(=O)N(C)C(C)c3ccccn3)c(C)c2c1 (centres undefined),1.52% (inactive)
11,CC(C)(C)c1ccc(C(=O)NCCn2c(N)c(C#N)c3nc4ccccc4nc32)cc1,82.8% (active)
12,CC(C)c1ccc(S(=O)(=O)N2CCN(C(=O)CN3C(=O)NC(C)(c4ccccc4)C3=O)CC2)cc1 (centres undefined),0.837% (inactive)
13,CCN(CCCNC(=O)c1ccc2c(c1)NC(=O)CN2C)c1cccc(C)c1,20.7% (active)
14,COc1ccc(CCNC(=O)C(=O)NCC2CCNCC2)cc1OC,4.38% (inactive)
15,COc1ccc(-c2cc(C(=O)N(C)CC(=O)Nc3ccccc3Cl)c3ccccc3n2)cc1OC,0.526% (inactive)
16,N#C/C(=C\c1ccc(-c2cccc([N+](=O)[O-])c2)o1)C(=O)NCCN1CCOCC1,2.98% (inactive)
17,O=C(N/N=C/c1cccnc1)c1cc2ccccc2cc1O,-5.78% (inactive)
18,O=C(COC(=O)c1ccccn1)NNC(=O)c1ccc([N+](=O)[O-])cc1,4.26% (inactive)
19,CCOC(=O)c1cccc(NC(=O)CN2C(=O)C3CC=CCC3C2=O)c1 (centres undefined),3.31% (inactive)
20,CCOc1ccc(C(=O)NC2CCN(C(=O)Nc3ccccc3OC)CC2)cc1,-1.22% (inactive)
21,CCOC(=O)c1cc(NC(=O)c2cccnc2)ccn1,-2.83% (inactive)
22,CCN(CC(=O)Nc1c(F)cccc1F)C(=O)CN1c2cccc3cccc(c23)S1(=O)=O,-0.907% (inactive)
23,Cc1cccn2c(=O)c3cc(C(=O)NCCN4CCOCC4)c(=N)n(Cc4cccnc4)c3nc12,167% (active)
24,COc1ccc(-c2cc(C(=O)Nc3ccccc3O)c3ccccc3n2)cc1,5.76% (inactive)

row,Structure (SMILES),inhibition
1,CC1(C)CC(=O)C=C(Nc2ccccc2)C1,11.7% (inactive)
2,CCCn1nc(NS(=O)(=O)c2ccc(F)cc2)c2cc3ccccc3nc21,4.53% (inactive)
3,O=C(Nc1cc2c3c(c1)CC(=O)N3CCC2)c1ccccc1F,0.312% (inactive)
4,Cc1ccc(-n2ncc3c(=O)n(-c4ccc(C)c(C)c4)c(-c4ccco4)nc32)cc1,-0.295% (inactive)
5,O=S(=O)(c1cccc(Cn2nnc(-c3ccc(F)cc3)n2)c1)N1CCOCC1,5.68% (inactive)
6,COC(=O)Cc1[nH]n(-c2nc3ccccc3s2)c(=O)c1C(C)=Nc1ccc(OC)cc1,-3.75% (inactive)
7,COc1ccc2c(c1)CCc1cn3ncc(C#N)c3nc1-2,10.6% (inactive)
8,Cc1cccc(NC(=O)c2cccc(S(=O)(=O)N3CCCC3)c2)n1,1.93% (inactive)
9,COc1cc(C2C(C(=O)c3ccc(C)o3)=C(O)C(=O)N2CCc2ccccc2)ccc1O (centres undefined),-0.99% (inactive)
10,CC(=O)c1ccc(S(=O)(=O)N2CCN(c3nc4c(C)c(C)ccc4cc3C#N)CC2)cc1,6.35% (inactive)
11,COc1ccc(CCn2c(=N)c(C(=O)NCc3ccco3)cc3c(=O)n4cccc(C)c4nc32)cc1,21.1% (active)
12,COC(=O)c1ccc(C(=O)OC)c(NC(=S)N2CCN(c3ccc(F)cc3)CC2)c1,6.98% (inactive)
13,COc1ccc(C(=O)Cc2cnn(-c3ccccc3)c2)c(O)c1,17.5% (active)
14,CCOc1ccccc1NC(=O)Cn1nnc(C(=O)NCc2cccs2)c1N,1.12% (inactive)
15,Cc1ccc(NC(=O)CN2CCc3ccccc3C2)cc1,-0.397% (inactive)
16,Cc1cc(NC(=O)COc2ccc(Cl)cc2Cl)n(CCC#N)n1,0.324% (inactive)
17,CCCCn1c(N)c(N(CCC(C)C)C(=O)CC2OC(=O)c3ccccc32)c(=O)[nH]c1=O (centres undefined),0.056% (inactive)
18,Cc1nc(Nc2ccc(S(=O)(=O)N3CCCC3)cc2)c2nnn(Cc3ccccc3)c2n1,5.61% (inactive)
19,CCN1C(=O)/C(=C2/Sc3ccccc3N2CCCS(=O)(=O)O)SC1=S,43.1% (active) and 55.8% (active)
20,O=C(Nc1ccc(C(=O)N2CCOCC2)cc1)Nc1cccc(C(F)(F)F)c1,-2.36% (inactive)
21,NC(=O)c1cc2ccccc2o/c1=N/NC(=O)c1cccc(F)c1,-7.02% (inactive)
22,Cc1cc(NC(=O)CCS(=O)(=O)c2ccc(F)cc2)no1,-2.56% (inactive)
